High-throughput results (PubChem)
Compounds with a hit are over-represented: about 2.4% of the library has one in this group of screens.
M1 PAM parental: counter-screen for M1 PAMs: effect in parental CHO-K1 cells; hit rate 0.02% among 360,000; AID 602247; ATP EC20, Fluo-8 calcium fluorescence; 0% at ATP EC20, 100% at ATP max; activation, % at 3 µM;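 active = activation above the run cutoff, the mean activation of all test compounds plus 3 SD, cut at about 40% in these data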;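 note: peak over basal fluorescence ratio in a 140 s read after ATP addition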
CHRM1 antagonist: human CHRM1 antagonism; CHO-K1 hM1, Fluo-8 calcium fluorescence, ACh EC80 antagonist; inhibition, % at 3 µM; P11229; hit rate 1.3% among 360,000;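 active = percent inhibition above its own plate's cutoff, namely the mean of that plate's compound wells plus 3 SD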;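 note: peak over basal fluorescence ratio during 140 s after agonist addition; 0% = ACh EC80 plus DMSO and 100% = DMSO alone without agonist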
Target sequence (P11229 whole entry, looked up): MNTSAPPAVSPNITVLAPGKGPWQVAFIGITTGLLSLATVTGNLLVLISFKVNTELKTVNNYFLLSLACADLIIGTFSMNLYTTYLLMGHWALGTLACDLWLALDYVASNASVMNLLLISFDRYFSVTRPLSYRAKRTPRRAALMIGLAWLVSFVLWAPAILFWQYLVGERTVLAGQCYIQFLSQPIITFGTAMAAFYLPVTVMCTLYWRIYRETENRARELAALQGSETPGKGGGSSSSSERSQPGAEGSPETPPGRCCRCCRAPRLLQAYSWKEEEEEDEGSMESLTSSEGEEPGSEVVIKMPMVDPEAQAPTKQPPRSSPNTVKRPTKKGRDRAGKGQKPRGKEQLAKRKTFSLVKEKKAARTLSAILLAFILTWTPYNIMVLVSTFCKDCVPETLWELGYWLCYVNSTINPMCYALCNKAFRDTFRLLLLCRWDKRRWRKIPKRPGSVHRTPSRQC
M1 ag parental: nonselective activator or artifact in parental CHO-K1 cells. hit rate 0.48% among 360,000. Fluo-8 calcium fluorescence; scaled to maximal ATP response, vehicle zero. activation, % at 3 µM. AID 602248; in the data active = activation above about 15%;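 note: untransfected CHO-K1 host cells lacking M1 receptor as counterscreen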
M1 PAM: human CHRM1 positive allosteric modulation. P11229. activation, % at 3 µM. CHO-K1 hM1, Fluo-8 calcium fluorescence, ACh EC20; 0% = ACh EC20, 100% = maximal ACh. hit rate 0.088% among 360,000; in the data active = activation above about 19%, passing the limit was not always enough
CHRM1 agonist: agonists of human M1 muscarinic receptor | CHO-K1 hM1, Fluo-8 calcium fluorescence, agonist mode; 0% DMSO, 100% acetylcholine EC100 | P11229 | activation, % at 3 µM | hit rate 0.33% among 360,000;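 active = activation above the run's mean compound activation plus 3 SD, cut at about 16% in these data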;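 note: peak over basal fluorescence ratio within a 140 s kinetic read after compound addition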
CHO-K1 Ca antag: counter-screen for M1 antagonists: effect in parental CHO-K1 cells; ATP-induced calcium, Fluo-8 fluorescence; inhibition, % at 3 µM; hit rate 0.6% among 360,000;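 active = inhibition above a per-plate cutoff, the plate's mean sample inhibition plus 3 SD, cut at about 24% in these data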;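 note: 0% = DMSO plus EC80 ATP and 100% = DMSO alone without ATP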
* marks the source's active call; other numbers are inactive results.

SMILES	M1 PAM parental	CHRM1 antagonist	M1 ag parental	M1 PAM	CHRM1 agonist	CHO-K1 Ca antag
N#CC(C(=O)NC1CCCCC1)=C1CCCCCC1	21	-4	1	3	-9	-17
CCN1/C(=C/C(C)=O)Sc2ccc(OC)cc21	8	-1	0	6	-3	-18
CC(C)C(=O)Nc1ccc(NC(=S)NC(=O)c2ccccc2F)cc1	6	-12	4	7	-3	-8
CSc1ccc(CNc2ncc(-c3cccc([N+](=O)[O-])c3)n2C)cc1	-19	65*	0	-30	-9	18
Cc1cc(OCC(=O)Nc2ccc(N3CCN(C(=O)c4ccco4)CC3)cc2)cc(C)c1Cl	6	5	2	-7	-1	-9
CC(CN1CCCCC1)OC(=O)c1cc2ccccc2o1 (stereo unspecified)	10	37*	1	-17	-5	-4
O=C(NNC(=O)C1CC1)c1ccc(F)cc1F	6	-19	0	10	0	-7
Cc1cccc(OCc2n(CC(=O)OC3CC(C)CCC3C(C)C)c3ccccc3[n+]2C)c1 (stereo unspecified)	14	38*	9	-31	-7	14
O=S(=O)(CCN1CCN(C(c2ccccc2)c2ccccc2)CC1)C(F)(F)F	2	77*	1	-34	-14	-14
COc1ccc(C(=O)CSc2nc3nn(-c4ccccc4)c(=O)c-3c3n2CCCCC3)c(OC)c1	15	0	0	6	-5	-9
Cc1cc(C)[n+](-c2ccc(C(C)C)cc2)c2[nH]c(=O)[nH]c(=O)c12	21	55*	5	-22	-10	2
O=C(CCCOC(=O)c1ccc(O)cc1O)c1ccc(Br)cc1	-8	19*	7	-12	0	9
COC(=O)Nc1ccc(S(=O)(=O)N2CCCC(C(=O)N3CC(C)OC(C)C3)C2)cc1 (stereo unspecified)	13	6	16*	7	-1	1
O=c1c2cn(Cc3ccccc3)c3ccccc3c-2nn1Cc1ccc(F)cc1Cl	-2	-9	0	31*	20*	-9
CC(C)(C)OC(=O)C[C@H]1C/C=C\C[C@@H](CC(=O)NCCO)C(=O)N[C@H](Cc2ccccc2)COC1=O	18	-15	0	10	-5	-19
COc1ccccc1C(=O)COC(=O)C1(C)CC1(Cl)Cl (stereo unspecified)	26	-4	1	-2	-4	-1
CCCCCCCCn1c2c(c(=N)c3ccccc31)CCC2	-7	47*	8	-27	-6	31*
O=C1Nc2ccccc2C1=Nc1ccccc1-c1ccccc1	18	-15	1	6	-4	-8
COc1ccccc1N1CCN(CC(=O)Nc2ccccc2C(=O)NCCc2ccccc2)CC1	19	29*	4	-8	-1	6
CCCCN1C(=O)/C(=C/C=C2\Oc3ccccc3N2CC)SC1=S	2	43*	15*	-8	28*	22
CC1(c2ccc(OC(F)F)cc2)NC(=O)N(CC(=O)Nc2ccc(OC(F)F)cc2)C1=O (stereo unspecified)	8	29*	33*	-3	36*	28*
CC(=O)NCCn1c(C)cc2ccccc21	16	-14	0	6	-1	-2
CCn1c(SCC(=O)NC(=O)c2ccccc2OC)nc2ccccc21	10	-13	2	8	-2	-10
CCC(C)N1CCCC1C(=O)Nc1c(C)cc(C)cc1C (stereo unspecified)	-10	17	-1	-6	-5	25*
Cc1cc(C)c[n+](CC(=O)c2ccc(-c3ccccc3)cc2)c1	18	36*	0	-23	-14	-7
SMILES	M1 PAM parental	CHRM1 antagonist	M1 ag parental	M1 PAM	CHRM1 agonist	CHO-K1 Ca antag
Cc1ccccc1OCC(=O)N(Cc1ccc(N(C)C)cc1)C1CCS(=O)(=O)C1 (stereo unspecified)	19	5	1	1	-5	-6
COc1ccc(C(=O)NC(=S)NNC(=O)[C@H]2C[C@@H]2c2ccccc2)cc1OC	-12	-13	3	11	19*	12
CC1CCN(CC(C)OC(=O)c2ccc3c(c2)OCCO3)CC1 (stereo unspecified)	12	67*	0	-32	-14	-1
Cc1ccc2nc(-c3cccc(S(=O)(=O)N4CC(C)OC(C)C4)c3)cn2c1 (stereo unspecified)	14	-8	3	7	-4	0
Cc1cccc(N2CC(O)(c3cccs3)[N+]3=C2CCCC3)c1C (stereo unspecified)	-1	37*	6	-17	-5	8
COc1ccc(C(C)=O)cc1COC(=O)CNC(=O)c1ccc(Cl)cc1	-14	-2	11	5	-8	29*
COC(=O)c1ccc(NC(=O)Nc2ccc(F)c(Cl)c2)cc1	3	32*	15*	-19	7	17
CCCCN1CC[C@@H]2C=CC[C@H](C(=O)OC)[C@@H]2C1=O	13	-9	0	4	0	-4
CC1(C)Cc2c(C#N)c(N3CCCC3)nc(-c3ccco3)c2CO1	10	3	0	1	-2	-9
O=C(NC1CCCCC1)c1cc2ccccc2cc1O	-8	-25	-1	24*	1	-21
O=C(c1ccc(F)cc1)C1CCN(C(=S)Nc2ccc(F)cc2)CC1	0	-7	3	5	-1	-5
CCCN(C(=O)CSCc1ccccc1C)c1c(N)n(Cc2ccccc2)c(=O)[nH]c1=O	11	-27	1	26*	5	-12
O=C(NC(NC(=S)Nc1ccc(Cl)c(Cl)c1)C(Cl)(Cl)Cl)c1ccco1 (stereo unspecified)	-6	22	10	-9	1	29*
O=C(NCc1ccccc1)c1ccc(CN2CCC(Cc3ccccc3)CC2)cc1	8	25	27*	-17	4	17
CC(C)OCCCNC(=O)C1CCC(CNS(=O)(=O)c2cccc3nsnc23)CC1 (stereo unspecified)	22	-9	0	8	-9	-5
COc1ccc(N(C)S(=O)(=O)c2cccc(C(=O)Nc3ccc4c(c3)OCCO4)c2)cc1	-9	12	6	-2	-1	8
COc1ccc(NC(=O)C2CCCN2C(=O)Nc2ccc(OC)cc2)cc1 (stereo unspecified)	-4	7	0	-1	-3	-6
